Source: PubChem
Compounds with a hit are over-represented: about 0.28% of the library has one in this group of screens.
mcGAS inh = inhibitors of mouse cGAS; 0.15% of 160,000 active; Q8C6L5; inhibition, % at 12.5 µM; recombinant cGAS, Kinase-Glo ATP depletion luminescence; AID 1259399
Target sequence (Q8C6L5 whole entry, looked up): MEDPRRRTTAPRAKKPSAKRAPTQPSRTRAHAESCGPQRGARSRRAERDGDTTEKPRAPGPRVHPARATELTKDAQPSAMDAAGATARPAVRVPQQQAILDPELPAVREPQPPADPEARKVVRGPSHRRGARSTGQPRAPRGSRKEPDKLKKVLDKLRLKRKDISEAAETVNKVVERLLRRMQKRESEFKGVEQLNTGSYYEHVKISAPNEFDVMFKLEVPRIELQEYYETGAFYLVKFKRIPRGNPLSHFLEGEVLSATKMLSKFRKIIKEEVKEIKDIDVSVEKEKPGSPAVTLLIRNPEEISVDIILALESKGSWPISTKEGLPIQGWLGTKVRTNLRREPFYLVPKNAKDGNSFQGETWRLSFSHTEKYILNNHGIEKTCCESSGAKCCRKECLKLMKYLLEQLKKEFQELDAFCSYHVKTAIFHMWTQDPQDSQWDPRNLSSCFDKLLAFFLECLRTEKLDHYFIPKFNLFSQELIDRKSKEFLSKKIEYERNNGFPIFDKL
NPYLR7 ag = activates Aedes aegypti NPYLR7 receptor. 0.15% of 270,000 active. activation, % at 10 µM. HEK293T NPYLR7/Galpha15, GCaMP6s calcium fluorescence; in the data active = activation above about 40%
hcGAS lum = human cGAS inhibition; inhibition, % at 12.5 µM; Q8N884; recombinant h-cGAS, ATP depletion, Kinase-Glo luminescence; 0.081% of 290,000 active; AID 1259398
Hits are given with their value; - = inactive; . = not tested or not shown; ! = a repeat was not active. Rule as the data show it, unless noted: active = inhibition above about 40%; inactive = the rest.

SMILES	mcGAS inh	NPYLR7 ag	hcGAS lum
CC(=O)c1sc2nc(-c3ccc(F)cc3F)ccc2c1N	-	-	-
Cc1cc(Br)cc2c1=NC(=O)C=2c1sc(=S)[nH]c1O	94	-	-
Cc1cc(C=C2SC(N)=NC2=O)c(C)n1C1CC1	.	-	-
FC(F)(F)c1nc2c(Cl)cc(Cl)cc2[nH]1	.	-	56
CC(Oc1ncnc2ccccc12)c1ccccc1Cl (configuration not stated)	-	-	-
C=CCNc1ccccc1C(=O)N1CCC[C@@H]1C(N)=O	-	-	-
COc1ccc(/C=C\C(=O)Nc2cc(=O)n(C)c(=O)n2C)cc1OC	-	-	-
